Where “and” joins values, the source holds several entries; their conditions need not be identical. Equal values may be shown once. Results filed as inconclusive are left out. The source holds several records for some structures; these can differ, active in one and inactive in another. Calls of active or inactive are those of the source. The calls were made as follows, unless noted: active = hit-call score of the fitted dose curve at least 0.9, where 1 is the maximum; inconclusive = response in the unintended direction; inactive = score below 0.9.

Tested on in the first assay: not listed separately
Put plainly: CCTE_Shafer_MEA_dev_per_network_spike_spike_percent: CCTE's Neural Network Formation Assay for Percent of Spikes in a Network Spike, Shafer Lab (AID 2284054; active = hit-call score of the fitted dose curve at least 0.9, where 1 is the maximum; inactive = score below 0.9). In outline: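 Primary rat cortical neurons on 16-electrode MEA wells (PEI-coated, laminin at plating), exposed from day 0 with renewal at DIV 5 and 9; spikes within 0.05 s of network-spike peaks over total spikes, AUC across days 5, 7, 9, 12.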
What is called AC50 is the concentration at which the activity in the assay is half-maximal. As to `O=S1OCC2C(CO1)C1(Cl)C(Cl)=C(Cl)C2(Cl)C1(Cl)Cl` (configuration not stated), the AC50 was 4.76 µM (active).
In the case of `CC[C@H](C)[C@H]1O[C@]2(C=C[C@@H]1C)C[C@@H]1C[C@@H](C/C=C(\C)[C@@H](O[C@H]3C[C@H](OC)[C@@H](O[C@H]4C[C@H](OC)[C@@H](O)[C@H](C)O4)[C@H](C)O3)[C@@H](C)/C=C/C=C3\CO[C@@H]4[C@H](O)C(C)=C[C@@H](C(=O)O1)[C@]34O)O2` (tested in a mixture with another compound), the AC50 was 0.259 µM (active) and the molecule was called inactive.
As to `Oc1cc(Cl)ccc1Oc1ccc(Cl)cc1Cl`, the half-maximal activity concentration (AC50) was 9.46 µM (active).
`O=S(=O)(O)C(F)(F)C(F)(F)C(F)(F)C(F)(F)C(F)(F)C(F)(F)C(F)(F)C(F)(F)F`: the call was inactive.
The same measure, in the same setting: as for `COP(=S)(OC)Oc1ccc([N+](=O)[O-])cc1`, the entry is “inactive”; as for `CCC(C)(C)C(=O)OC1=C(c2ccc(Cl)cc2Cl)C(=O)OC12CCCCC2`, “inactive”; as for `ClC1C(Cl)C(Cl)C(Cl)C(Cl)C1Cl` (configuration not stated), “inactive”.
Regarding `O=C(O)C(F)(F)C(F)(F)C(F)(F)C(F)(F)C(F)(F)C(F)(F)C(F)(F)F`, the call was inactive.
Take `CC(C)N(C(=O)COc1nnc(C(F)(F)F)s1)c1ccc(F)cc1`: the half-maximal activity concentration (AC50) is 15 µM (active) and the molecule was called inactive.
Turning to `CC1(c2ccc(Oc3ccccc3)cc2)OC(=O)N(Nc2ccccc2)C1=O` (configuration not stated), the half-maximal activity concentration (AC50) was 2.47 µM (active).
As for `O=C(O)COc1ccc(Cl)cc1Cl`, the call was inactive.
On to `COP(=O)(OC)OC=C(Cl)Cl`, for which the AC50 is 1.99 µM (active).
On the same count and under the same terms, next, `CC1(C)C(C=C(Cl)Cl)C1C(=O)OC(C#N)c1ccc(F)c(Oc2ccccc2)c1` (configuration not stated): 1.72 µM (active) and 13.6 µM (active) and 4.24 µM (active); `CNC(=O)CSP(=S)(OC)OC`: 50 µM (active) and 15 µM (active).
On to `O=[N+]([O-])/N=C1\NCCN1Cc1ccc(Cl)nc1`, for which the molecule was classed as inactive.

In the next assay the test system is DIO3 (gene 1735). Put plainly: CCTE_GLTED_hDIO3: CCTE's human Deiodinase 3 (DIO3) Inhibition Assay, Great Lakes Toxicology and Ecology Division (GLTED) Lab (AID 2284055).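 As to AC50: potency is for inhibition seen as loss of released iodide signal.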 In outline: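 Absorbance from the Sandell-Kolthoff reaction reports iodide released by human DIO3 during a 3-hour incubation with chemical. Inhibition scored as signal loss against DMSO controls.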
Consider `CCC(C)(NC(=O)c1cc(Cl)c(C)c(Cl)c1)C(=O)CCl` (configuration not stated), for which the AC50 was 41.2 µM (active).
Same read-out and setting: as for `Oc1cc(Cl)ccc1Oc1ccc(Cl)cc1Cl`, the figure is 85.5 µM (active).
As for `O=S(=O)(O)C(F)(F)C(F)(F)C(F)(F)C(F)(F)C(F)(F)C(F)(F)C(F)(F)C(F)(F)F`, the outcome was inactive.
Turning to `N#Cc1c(Cl)c(Cl)c(Cl)c(C#N)c1Cl`, the AC50 is 0.404 µM (active).
Consider `Oc1ccc(Cl)cc1Cc1ccccc1`, for which the AC50 was 158 µM (active).
Consider `CCOCN(C(=O)CCl)c1c(C)cccc1CC`, for which the AC50 was 58.1 µM (active).

Tested on in a further assay: not listed separately
Put plainly: UKN5_HCS_SBAD2_cell_viability: Viability Assessment in the University of Konstanz (UKN) Leist Lab Neurite Outgrowth Assay in human iPSC-derived immature Dorsal Root Ganglia Neurons (UKN5) (AID 2284056; active = hit-call score of the fitted dose curve at least 0.9, where 1 is the maximum; inactive = score below 0.9). How it is done: UKN5_HCS_SBAD2 is a cell-based, multiplexed-readout assay screening for neurite outgrowth and cell viability that uses SBAD2 (peripheral neurons differentiated from iPSC), a human peripheral nervous system cell line, with measurements taken at […] after chemical dosing in a microplate: 96-well plate. UKN5, also referred to as PeriTox, is an assay that uses human iPSC line SBAD2 as a model of peripheral neurons. Following 24 hr chemical exposures in multi-well plates, neurite area is evaluated as a marker of neurite outgrowth using high-content imaging of cells stained with calcein-AM. Cell viability is assessed using stain Hoechst H-33342.UKN5_HCS_SBAD2_cell_viability is an assay component measured from the UKN5_HCS_SBAD2 assay. It is designed to make measurements of enzyme activity, a form of viability reporter, as detected with Fluorescence intensity signals by HCS Fluorescent Imaging.The assay endpoint UKN5_HCS_SBAD2_cell_viability was analyzed with bidirectional fitting relative to DMSO as the negative control and baseline of activity. Using a type of viability reporter, gain or loss-of-signal activity can be used to understand viability effects. To generalize the intended target to other relatable targets, this assay endpoint is annotated to the cell cycle intended target family, where the subfamily is viability.
The previously differentiated immature peripheral neurons are thawed and seeded on Matrigel coated plates (1:40 diluted) in 75 ul medium composed of 75% N2-S medium and 25% KSR medium, supplemented with CHIR99021 (1.5 uM), SU5402 (5 uM) and DAPT (gamma-Secretase inhibitor IX, 5 uM) at a density of 100.000 cells/cm2. One hour after seeding, treatment compounds are added to the cells in 25 ul of similar to culture medium in which cells were seeded. 23 h after toxicant application, cells are live-stained with H-33342 and calcein-AM and incubated for 60 min. After 24 h of treatment (including staining), the cells are imaged using a high-content microscope (Cellomics VTI Array Scan).
On to `O=S(=O)(O)C(F)(F)C(F)(F)C(F)(F)C(F)(F)C(F)(F)C(F)(F)C(F)(F)C(F)(F)F`, for which the AC50 is 770 µM (active).
On to `ClC1C(Cl)C(Cl)C(Cl)C(Cl)C1Cl` (configuration not stated), for which the molecule was classed as inactive.
Turning to `O=C(O)C(F)(F)C(F)(F)C(F)(F)C(F)(F)C(F)(F)C(F)(F)C(F)(F)F`, the AC50 is 768 µM (active).
With `CC(C)N(C(=O)COc1nnc(C(F)(F)F)s1)c1ccc(F)cc1`, the result was inactive.
The same measure, in the same setting: next, `O=[N+]([O-])/N=C1\NCCN1Cc1ccc(Cl)nc1`: “inactive”.

Tested on in another assay: not listed separately
Nature of the assay: CCTE_Shafer_MEA_dev_LDH: CCTE's Lactate Dehydrogenase Assay for Cytotoxicity in the Neural Network Formation Assay, Shafer Lab (AID 2284068).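 Also: exposure for twelve days from plating with re-dosing on DIV 5 and 9.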 In outline:
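Primary rat cortical neurons were plated on PEI/laminin MEA plates and exposed from day 0 for twelve days, with compound renewed at DIV 5 and 9. Cytotoxicity was determined by spectrophotometric LDH assay relative to DMSO.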
As to `O=S1OCC2C(CO1)C1(Cl)C(Cl)=C(Cl)C2(Cl)C1(Cl)Cl` (configuration not stated), the AC50 is 8.55 µM (active).
Still for that read-out and setting: next, `CC[C@H](C)[C@H]1O[C@]2(C=C[C@@H]1C)C[C@@H]1C[C@@H](C/C=C(\C)[C@@H](O[C@H]3C[C@H](OC)[C@@H](O[C@H]4C[C@H](OC)[C@@H](O)[C@H](C)O4)[C@H](C)O3)[C@@H](C)/C=C/C=C3\CO[C@@H]4[C@H](O)C(C)=C[C@@H](C(=O)O1)[C@]34O)O2` (tested in a mixture with another compound): 522 nM (active) and 0.537 nM (active); `Oc1cc(Cl)ccc1Oc1ccc(Cl)cc1Cl`: 6.58 µM (active).
For `O=S(=O)(O)C(F)(F)C(F)(F)C(F)(F)C(F)(F)C(F)(F)C(F)(F)C(F)(F)C(F)(F)F`, the AC50 was 16.4 µM (active) and the outcome was inactive.
With `CCC(C)(C)C(=O)OC1=C(c2ccc(Cl)cc2Cl)C(=O)OC12CCCCC2`, the molecule was called inactive.
On the same count and under the same terms, next, `ClC1C(Cl)C(Cl)C(Cl)C(Cl)C1Cl` (configuration not stated): “inactive”.
Same read-out and setting: next, `O=C(O)C(F)(F)C(F)(F)C(F)(F)C(F)(F)C(F)(F)C(F)(F)C(F)(F)F`: “inactive”.
With `CC(C)N(C(=O)COc1nnc(C(F)(F)F)s1)c1ccc(F)cc1`, the half-maximal activity concentration (AC50) was 15 µM (active) and the call was inactive.
Turning to `CC1(c2ccc(Oc3ccccc3)cc2)OC(=O)N(Nc2ccccc2)C1=O` (configuration not stated), the AC50 was 3.28 µM (active).
Still for that read-out and setting: as for `O=C(O)COc1ccc(Cl)cc1Cl`, the figure is 15 µM (active).
Consider `COP(=O)(OC)OC=C(Cl)Cl`, for which the AC50 was 3.8 µM (active) and the outcome was inactive.
As for `CC1(C)C(C=C(Cl)Cl)C1C(=O)OC(C#N)c1ccc(F)c(Oc2ccccc2)c1` (configuration not stated), the concentration at half-maximal activity (AC50) was 42.3 µM (active) and the molecule was called inactive.
Turning to `CNC(=O)CSP(=S)(OC)OC`, the AC50 is 66.6 µM (active) and 24.2 µM (active).
For `O=[N+]([O-])/N=C1\NCCN1Cc1ccc(Cl)nc1`, the result was inactive.

Tested on in another assay: not listed separately
Put plainly: CCTE_Shafer_MEA_acute_AB: CCTE's Alamar Blue Assay for Cytotoxicity in the Neural Acute Assay, Shafer Lab (AID 2284069).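 Also: active compounds lower the viability signal compared with DMSO wells.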 In short, it runs like this:
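Primary rat cortical neurons on MEA plates, exposed acutely after baseline recording on day 13 or 15 post-plating. Viability by CellTiter Blue resazurin reduction (1:6 reagent dilution), fluorescence 544/590 nm; loss of signal versus DMSO.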
For orientation: The colour change of resazurin is a common sign of viable cells or microbes.
As for `O=S1OCC2C(CO1)C1(Cl)C(Cl)=C(Cl)C2(Cl)C1(Cl)Cl` (configuration not stated), the molecule was classed as inactive.
Still for that read-out and setting: as for `Oc1cc(Cl)ccc1Oc1ccc(Cl)cc1Cl`, the entry is “inactive”; as for `O=C(O)CCCOc1ccc(Cl)cc1Cl`, “inactive”; as for `O=S(=O)(O)C(F)(F)C(F)(F)C(F)(F)C(F)(F)C(F)(F)C(F)(F)C(F)(F)C(F)(F)F`, “inactive”.
Still for that read-out and setting: next, `Clc1ccccc1-c1nnc(-c2ccccc2Cl)nn1`: “inactive”.
Still for that read-out and setting: next, `CCCN(CCC)c1c([N+](=O)[O-])cc(C(F)(F)F)cc1[N+](=O)[O-]`: “inactive”.
`CCC(C)(C)C(=O)OC1=C(c2ccc(Cl)cc2Cl)C(=O)OC12CCCCC2`: the call was inactive.
Same read-out and setting: next, `CNC(=O)/C=C(\C)OP(=O)(OC)OC`: “inactive”; `N#Cc1c(Cl)c(Cl)c(Cl)c(C#N)c1Cl`: “inactive”.
Consider `CC1(C)C(C=C(Cl)Cl)C1C(=O)OC(C#N)c1ccc(F)c(Oc2ccccc2)c1` (configuration not stated), for which the call was inactive.
Regarding `N#CN`, the molecule was called inactive.
On the same count and under the same terms, as for `Oc1ccc(Cl)cc1Cc1ccccc1`, the entry is “inactive”; as for `CCC(C)Nc1c([N+](=O)[O-])cc(C(C)(C)C)cc1[N+](=O)[O-]` (configuration not stated), “inactive”; as for `COP(=S)(OC)Oc1ccc(SC)c(C)c1`, “inactive”.
For `O=C1c2ccccc2C(=O)N1SC(Cl)(Cl)Cl`, the AC50 was 20 µM (active).
On to `CCCN(CCOc1c(Cl)cc(Cl)cc1Cl)C(=O)n1ccnc1`, for which the molecule was called inactive.

The values above are taken from PubChem BioAssay (EPA / NIEHS).
